Bioassay records: PubChem BioAssay, several laboratories
In the library only some 5.1% were active in any assay of this set; here they are far more common.
S1P3 antag – antagonists of human S1P3 receptor; actives 0.27% (n = 170,000); inhibition, % at 4.98 µM; Q99500; CHO S1P3 NFAT-BLA reporter, FRET fluorescence, antagonist mode;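 active = inhibition above the plate cutoff, the mean inhibition of test wells on that plate plus 3 SD, cut at about 28% in these data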;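 note: cells challenged with S1P at its EC80 of 0.8 µM; blue over green emission ratio from cleaved BLA substrate after 4 h stimulation; 0% = S1P-stimulated wells and 100% = unstimulated DMSO-only wells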
Target sequence (Q99500 whole entry, looked up): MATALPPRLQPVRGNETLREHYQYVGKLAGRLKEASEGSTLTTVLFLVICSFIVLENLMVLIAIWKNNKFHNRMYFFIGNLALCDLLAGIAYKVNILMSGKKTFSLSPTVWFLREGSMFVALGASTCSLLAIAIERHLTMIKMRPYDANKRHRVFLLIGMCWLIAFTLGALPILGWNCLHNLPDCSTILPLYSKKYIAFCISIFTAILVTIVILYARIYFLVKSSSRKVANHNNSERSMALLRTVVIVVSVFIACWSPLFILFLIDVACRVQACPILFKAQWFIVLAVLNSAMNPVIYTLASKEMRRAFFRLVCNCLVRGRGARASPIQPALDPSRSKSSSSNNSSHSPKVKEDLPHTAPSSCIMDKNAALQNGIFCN
S1P4 antag – human S1P4 receptor antagonism; inhibition, % at 4.98 µM; O95977; AID 1510; S1P4-expressing cells, antagonist mode, reporter read-out; actives 0.26% (n = 220,000); in the data active = inhibition above about 29%;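 note: 0% = wells stimulated with agonist and 100% = vehicle wells without agonist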
Target sequence (O95977 whole entry, looked up): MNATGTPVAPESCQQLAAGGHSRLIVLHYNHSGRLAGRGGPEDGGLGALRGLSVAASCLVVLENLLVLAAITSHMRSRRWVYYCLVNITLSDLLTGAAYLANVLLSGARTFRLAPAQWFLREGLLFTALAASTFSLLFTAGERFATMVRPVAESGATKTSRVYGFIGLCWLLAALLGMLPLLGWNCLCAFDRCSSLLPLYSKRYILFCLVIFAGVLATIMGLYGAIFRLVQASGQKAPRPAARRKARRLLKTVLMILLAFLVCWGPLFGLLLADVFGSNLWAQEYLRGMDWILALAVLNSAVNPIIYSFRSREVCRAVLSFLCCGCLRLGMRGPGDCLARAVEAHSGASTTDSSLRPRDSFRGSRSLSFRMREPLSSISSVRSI
S1P4 ag – human S1P4 receptor agonism; O95977; S1P4-expressing cell line, agonist reporter assay; activation, % at 4.98 µM; actives 0.35% (n = 220,000); AID 1509; in the data active = activation above about 11%;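 note: 0% = DMSO vehicle and 100% = reference agonist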
KCC2 mod – modulates chloride dependent transport by human KCC2. B-score of Tl+ flux slope (higher = more flux/activation; lower = inhibition) at 10 µM. actives 2.2% (n = 190,000). Q9H2X9. KCC2 cells, thallium flux FluoZin-2 fluorescence;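 active = thallium flux slope and its plate-corrected score both differing from the plate sample mean at a set confidence after two filtering rounds, in either direction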;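 note: slope of fluorescence scaled to starting intensity during 10 to 20 s after thallium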
RAM inhibit – yeast RAM network inhibition | S. cerevisiae dse1pr::URA3 reporter, 5-FOA growth OD615, 2 d; analog-sensitive cbk1-as2 kinase mutant strain | inhibition, % at 50 µM | actives 1.8% (n = 190,000) | AID 868;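 active = inhibition above a set limit, 3 SD over mean compound inhibition, cut at about 8.4% in these data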;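 note: 0% = DMSO-only wells with no growth and 100% = 10 µM 1-NA-PP1 full growth; inhibition rescues growth on 5-FOA so higher OD means more RAM inhibition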
ROMK primary – modulators of human ROMK potassium channel; P48048; Tet-inducible ROMK, thallium flux fluorescence; actives lie on both sides; B-score at 10 µM; actives 2% (n = 130,000); AID 1918;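 active = signal ratio slope over the read window, or its plate-corrected B-score, at least 3 SD from the plate mean, either direction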;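 note: B-score of the F/F0 ratio slope over 7 to 12 s after thallium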
KCC2 sec1 – confirmation of human KCC2 transport modulators; shares compounds with KCC2 mod; HEK293-KCC2, thallium flux, FluoZin2 fluorescence; active compounds read high; normalised thallium flux (F/F0 slope) at 10 µM; actives 15% (n = 3,700);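 active = thallium flux slope above the same plate's solvent-only control mean plus 3 SD; inconclusive = the two replicate wells disagree; inactive = no significant difference from solvent-only control wells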
KCC2 bumet counter – thallium flux despite bumetanide block in KCC2 cells, secondary assay 3; shares compounds with KCC2 mod; HEK293-KCC2 + bumetanide/ouabain, thallium flux FluoZin2; active compounds read high; normalized thallium flux at 10 µM; actives 49% (n = 3,700); AID 1714;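 active = thallium entry rate above the same plate's blocked-transporter control wells by more than 3 SD; inconclusive = the two repeat wells disagree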;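 note: raw slope of fluorescence over initial fluorescence between 10 and 20 s after thallium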
KCC2 sec2 – confirmation of human KCC2 transport modulators | actives 23% (n = 3,700) | HEK293-KCC2, thallium flux FluoZin2 fluorescence; actives lie on both sides; F/F0 rise rate, 10–20 s post-thallium | normalized thallium flux at 10 µM | shares compounds with KCC2 mod;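 active = thallium flux slope more than 3 SD above or below the plate's solvent-only control mean, mostly below; inconclusive = the two repeat wells disagreed; inactive = no significant shift from solvent-only controls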;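 note: raw slope with 0.1% DMSO as baseline and bumetanide as block control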
HEK293 Tl flux – parental HEK flux effect, counter-screen. HEK293 parental cells, thallium flux FluoZin2, ouabain; baseline-ratio fluorescence slope, 10–20 s after thallium. thallium flux rate (normalised fluorescence) at 10 µM. actives 46% (n = 3,700). shares compounds with KCC2 mod. AID 1716;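 active = thallium flux rate significantly above the same plate's solvent-only control wells, beyond their mean plus 3 SD; inconclusive = the two replicate wells gave conflicting results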
KCC2 ouabain – confirmation of human KCC2 modulators with ouabain; shares compounds with KCC2 mod; HEK293-KCC2, thallium flux FluoZin2 fluorescence; bidirectional: low = inhibitor, high = activator; raw Tl+ flux slope (below DMSO = inhibition, above = activation) at 10 µM; actives 48% (n = 3,700);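 active = thallium flux slope beyond 3 SD from same-plate DMSO control mean in most replicates, usually higher, sometimes lower; inconclusive = repeat tests gave conflicting results; inactive = no significant difference from controls in most replicates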;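 note: slope of initial-normalized fluorescence between seconds 10 and 20 after thallium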
HEK293 Tl flux2 – acts in parental HEK cells, second KCC2 counter-screen | shares compounds with KCC2 mod | HEK293 parental, thallium flux FluoZin-2 fluorescence slope | thallium flux slope at 10 µM | actives 33% (n = 3,700) | AID 1718;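 active = thallium flux slope above the same plate's solvent-control mean plus 3 SD in both duplicate wells; inconclusive = duplicate wells that disagreed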;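 note: run without ouabain in cells lacking the KCC2 cotransporter; slope of fluorescence scaled to its starting value between 10 and 20 s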
* hit, by the source's call; ? = inconclusive; . = no result shown.

SMILES	S1P3 antag	S1P4 antag	S1P4 ag	KCC2 mod	RAM inhibit	ROMK primary	KCC2 sec1	KCC2 bumet counter	KCC2 sec2	HEK293 Tl flux	KCC2 ouabain	HEK293 Tl flux2
Cc1ccc(NC(=O)CCC(=O)NNC(=S)Nc2ccccc2)c(C)c1	-1	1	2	0.0046	1	.	.	.	.	.	.	.
CC(=O)c1cn(C)c(=O)[nH]c1=O	5	-11	1	0.3	4	-0.55	.	.	.	.	.	.
O=C(Nc1nnc(-c2cccnc2)o1)c1cccc(Cl)c1	-5	-8	3	14*	-1	0.0073	?	0.027*	0.034	?	0.034*	0.013
CCCCCCCCCCNC(=O)C(=O)Nc1ccccn1	.	-10	4	.	8	-0.15	0.011	0.0068	0.033	0.0098*	0.02	0.013*
COC(=O)c1ccc(Nc2c([N+](=O)[O-])c(=O)oc3ccccc23)cc1	10	-1	2	-4.5*	.	0.51	0.0085	?	0.029	?	0.027*	?
CC(C)C(NC(=O)c1ccc(F)cc1)C(=O)Nc1cccnc1 (stereo unspecified)	-17	2	2	0.81	-1	-0.29	.	.	.	.	.	.
COCC(O)CSc1nc(C)[nH]c1[N+](=O)[O-] (stereo unspecified)	.	0	0	-5.2*	1	-0.13	0.016	0.0042	0.028	0.0072	0.016	0.0097
O=c1sc(Nc2ccccc2)nc2ccccc12	-6	0	2	.	2	-0.55	.	.	.	.	.	.
Cc1onc(-c2ccccc2Cl)c1C(=O)NCCN1Cc2ccccc2C1=O	-23	-5	0	.	1	0.17	0.015	0.0039	0.031	0.0076	0.017	0.011
CCC(=O)c1cc2c(C)cc(=O)oc2c(C)c1OC(=O)C(C)C	-2	-6	0	-0.014	1	-0.0088	.	.	.	.	.	.
O=C(N/N=C/c1ccc(Br)o1)c1cc([N+](=O)[O-])cc([N+](=O)[O-])c1	4	-4	-1	12*	5	0.14	?	0.024*	0.028	0.0098*	0.026*	?
Cc1[nH]n(-c2ccccc2)c(=O)c1C(=O)c1ccc(Cl)cc1	-4	-12	0	11*	.	.	0.0072	0.021*	0.04*	0.022*	0.03*	0.024*
O=[N+]([O-])c1ccc2nc(CN3CCCCC3)[nH]c2c1	-15	0	3	0.016	1	0.56	.	.	.	.	.	.
Cc1ccc2nc(NC(=O)c3ccc(Cl)s3)sc2c1	-14	-39	-1	1.3	2	.	.	.	.	.	.	.
CC[C@H](CO)Nc1nc(Nc2cccc(Cl)c2)c2ncn(C(C)C)c2n1	.	.	.	-2.6*	.	.	0.017	0.0047	?	0.0071	0.015	0.01
CCCOc1ccc(C(=O)CCN2CCN(C(=O)OCC)CC2)cc1	1	-22	2	-0.59	0	0.15	.	.	.	.	.	.
O=C(Nc1nc2cc3c(cc2s1)OCO3)C1CC1	-3	-6	3	0.59	.	-0.63	.	.	.	.	.	.
S=C(NCC1CC1)N/N=C/c1ccccc1Cl	2	1	2	10*	.	.	?	0.024*	0.03	0.01*	?	0.0099
CCC(CC)C1C(C#N)=C(N)Oc2n[nH]c(C)c21 (stereo unspecified)	.	-8	1	.	1	-0.48	0.011	0.0072	0.032	0.0036	0.016*	0.011
O=C(CCS(=O)(=O)c1ccc(Br)s1)NC1CCCC1	.	-12	-2	.	0	1.6	0.0064	0.0049	0.03	0.008	0.019	0.011
O=P(CCN1CCCCC1)(c1ccccc1)c1ccccc1	.	0	0	-17*	1	1.4	0.0066	0.005	0.028	0.0078	0.018	0.012
CCCCCC(=O)NNC(=S)NC(=O)c1ccc([N+](=O)[O-])cc1	4	-19	3	13*	-1	0.29	0.0074	0.027*	0.035	0.02*	0.033*	0.02*
Cn1c(C(=O)NCCCN2CCN(c3ccccc3F)CC2)cc2c(=O)n(C)c3ccccc3c21	-43	-9	-2	-3.1	1	.	0.0074	0.0046	0.024*	0.0076	?	0.011
NC(=S)N=Nc1c(O)n(CCCl)c2ccc(Cl)cc12	-2	-6	1	16*	5	0.92	0.0075	0.041*	?	0.036*	0.047*	0.024*
O=S(=O)(c1ccccc1)N1CCN=C1SCc1ccccc1	5	3	2	-3.6*	-1	-1.3	0.0058	?	0.028	0.0068	0.015*	0.0098
SMILES	S1P3 antag	S1P4 antag	S1P4 ag	KCC2 mod	RAM inhibit	ROMK primary	KCC2 sec1	KCC2 bumet counter	KCC2 sec2	HEK293 Tl flux	KCC2 ouabain	HEK293 Tl flux2
Cc1nnc(SCC(=O)c2cc(C)n(-c3ccc4c(c3)OCO4)c2C)s1	11	-15	3	-3.3*	0	.	?	0.0031*	0.032	?	0.022	0.0094
COc1ccc(-c2nnc3n2N=C(C)CS3)cc1	.	15	-1	-0.89	2	.	.	.	.	.	.	.
N#Cc1c(C(F)(F)F)cc(=O)[nH]c1SCC(=O)O	-24	18	-2	1.2	1	-0.15	.	.	.	.	.	.
Cc1cc(Sc2nc(NC(C)C)nc(NC(C)C)n2)nc(Cl)n1	11	-15	2	0.039	1	1	.	.	.	.	.	.
COc1cc(Cl)ccc1NC(=S)N(CCCN1CCOCC1)Cc1cn(C)c2ccccc12	7	-11	1	-0.51	4	-1.9	.	.	.	.	.	.
COCCNC(=S)N/N=C(\C)c1cc2ccccc2o1	-1	-15	1	19*	0	-0.57	0.006	0.025*	?	0.022*	0.029*	0.018*
